A number with no mark means an inactive call. Results filed as inconclusive are left out. The source made the active and inactive calls. Calls follow the shape of the dose curve; as a rule, active = well fitted curve in the direction sought with a large enough effect; inconclusive = small, poorly fitted or top-dose-only effect, or another doubt; inactive = no such curve, though single readings can be large; an effect the other way counts as inactive or inconclusive.
Legend:
[1] = target: Cytochrome P450 3A4 (Homo sapiens) (UniProt P08684); experiment: qHTS Assay for Activators of Cytochrome P450 3A4 (AID 885); conditions: recombinant CYP3A4, Luciferin-PPXE luminescence, 60 min; series mostly up to 57.1 µM; also: nearly all actives have a fitted effect of over 65% in size
Chain of Cytochrome P450 3A4 (Homo sapiens) (P08684 whole entry, looked up): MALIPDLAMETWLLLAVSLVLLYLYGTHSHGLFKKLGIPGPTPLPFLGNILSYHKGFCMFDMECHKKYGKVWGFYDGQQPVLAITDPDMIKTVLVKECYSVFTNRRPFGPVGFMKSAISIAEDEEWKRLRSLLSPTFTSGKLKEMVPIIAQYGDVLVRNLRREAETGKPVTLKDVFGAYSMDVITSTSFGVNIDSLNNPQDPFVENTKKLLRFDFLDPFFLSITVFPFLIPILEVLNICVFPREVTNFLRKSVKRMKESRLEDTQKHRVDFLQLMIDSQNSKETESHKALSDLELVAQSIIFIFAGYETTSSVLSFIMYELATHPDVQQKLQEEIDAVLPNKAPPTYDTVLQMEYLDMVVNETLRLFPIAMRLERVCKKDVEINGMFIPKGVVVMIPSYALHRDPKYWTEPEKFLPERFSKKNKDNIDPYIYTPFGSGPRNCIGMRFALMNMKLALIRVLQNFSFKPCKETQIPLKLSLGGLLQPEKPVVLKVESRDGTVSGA
Outline: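 Signal was normalized against complete inhibition by 57 uM ketoconazole. The reaction used 20nM CYP3A4 with 25uM Luciferin-PPXE, 10-min compound preincubation and a 60-min NADPH-supported step at RT.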

[2] = target: Cytochrome P450 2D6 (Homo sapiens) (UniProt P10635); experiment: qHTS Assay for Inhibitors and Substrates of Cytochrome P450 2D6 (AID 891); conditions: recombinant CYP2D6, luciferin-ME EGE luminescence; series mostly up to 11.4 µM; also: nearly all actives have a fitted effect of over 60% in size; also: potency is read from the fitted curve at half-maximal effect
Chain of Cytochrome P450 2D6 (Homo sapiens) (P10635 whole entry, looked up): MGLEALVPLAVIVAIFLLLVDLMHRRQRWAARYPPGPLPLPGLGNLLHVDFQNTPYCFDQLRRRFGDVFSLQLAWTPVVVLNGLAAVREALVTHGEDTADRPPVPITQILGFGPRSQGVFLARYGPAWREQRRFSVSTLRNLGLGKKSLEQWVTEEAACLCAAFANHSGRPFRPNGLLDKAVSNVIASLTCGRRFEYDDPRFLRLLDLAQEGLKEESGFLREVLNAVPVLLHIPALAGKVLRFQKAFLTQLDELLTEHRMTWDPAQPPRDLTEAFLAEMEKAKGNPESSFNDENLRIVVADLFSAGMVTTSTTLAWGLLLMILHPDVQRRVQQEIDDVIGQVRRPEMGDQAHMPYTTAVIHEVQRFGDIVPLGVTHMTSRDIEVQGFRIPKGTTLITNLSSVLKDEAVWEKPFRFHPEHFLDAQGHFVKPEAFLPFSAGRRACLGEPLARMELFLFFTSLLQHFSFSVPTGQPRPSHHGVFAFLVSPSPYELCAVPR
Outline: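 Human CYP2D6 (5 nM) with 30 uM Luciferin-ME EGE (at Km) in 100 mM KPO4, compound preincubated 10 min, then NADPH regeneration system for 60 min at room temperature. Luciferin read by luminescence; normalized to 1.43 uM quinidine.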

For `CCC12C=C(/C=C/c3ccccc3)C(CC)(C1)C(c1ccccc1)CC2=O` (stereo unspecified), the activity change, positive = activation [1] was -32.8% [at 11.4 µM] and the Potency [2] was “inactive”.

In the case of `CO/N=C(\C)CCN1CCCCc2nc(C)c(C)cc21`, the activity change, positive = activation [1] is reported as -38.2% [at 11.4 µM] and the Potency [2] is reported as 3.98 µM (active).

`C[C@@H](c1ccccc1)N1C(=O)[C@H]2[C@H]3[C@H](O)[C@H](O)C/C(=N/OCc4ccccc4)[C@@H]3CC[C@@H]2C1=O` was tested, and the activity change, positive = activation [1] was -50% [at 11.4 µM] and the Potency [2] was “inactive”.

For `Clc1ccc(C2[C@H]3CN(Cc4ccc(-c5ccccc5)cc4)[C@H](c4ccccc4)C34CC2(c2ccccc2)C4)cn1` (stereo partly specified), the Potency [1] was “inactive”.

In the case of `CO[C@H]1COC(=O)[C@H](Cc2ccccc2)NC(=O)C/C=C\[C@@H](C)[C@H](OC)COC(=O)C/C=C\[C@@H]1C`, the activity change, positive = activation [1] is reported as -59.6% [at 11.4 µM].

In the case of `Cc1ccc(S(=O)(=O)N[C@H]2COC(=O)[C@H](C)COC(=O)[C@H](C)NC(=O)C/C=C\[C@H]2C)cc1`, the activity change, positive = activation [1] is reported as -41.3% [at 11.4 µM].

For `CCC1=C2CC[C@H]3C(=O)NC(=O)[C@H]3[C@H]2[C@@]2(C)C(=NCC3CC3)OC(=O)N2C1=O`, the Potency [1] was “inactive”.

For `Nc1cc(=O)[nH]c(=O)n1CC1CC1`, the Potency [1] was “inactive”.

In the case of `CC1CCC2C(=O)N3C(CCC(C)[C@H]3c3ccccc3Br)C(=O)N2C1c1ccccc1Br` (stereo partly specified), the activity change, positive = activation [1] is reported as -55.3% [at 11.4 µM] and the Potency [2] is reported as 3.16 µM (active).

`COc1ccc(OC2C=CC(C#Cc3ccc(C(C)(C)C)cc3)OC2CO)cc1` (stereo unspecified) was tested, and the activity change, positive = activation [1] was -56.3% [at 11.4 µM] and the Potency [2] was “inactive”.

In the case of `Cc1ccc(S(=O)(=O)N[C@H]2COC(=O)[C@@H](C)COC(=O)[C@H](C)NC(=O)C/C=C\[C@H]2C)cc1`, the activity change, positive = activation [1] is reported as -40.2% [at 11.4 µM].

`CO[C@H]1COC(=O)[C@@H](C)COC(=O)[C@@H](COCc2ccccc2)NC(=O)C/C=C\[C@H]1C` was tested, and the activity change, positive = activation [1] was -40.1% [at 11.4 µM].

In the case of `CO[C@H]1COC(=O)[C@H](C)COC(=O)C/C=C\[C@@H](C)[C@H](OC)COC(=O)C/C=C\[C@@H]1C`, the activity change, positive = activation [1] is reported as -51.9% [at 11.4 µM].

`O=C1[C@H]2O[C@@H]2[C@@H](O)[C@H]2[C@H]1CCn1c(=O)n(Cc3cc4c(cc3Cl)OCO4)c(=O)n12` gave an activity change, positive = activation [1] of -36.7% [at 11.4 µM].

With `CCC1=C2CC[C@H]3C(=O)NC(=O)[C@H]3[C@H]2[C@@]2(Cc3ccccc3)C(=NCC3CC3)OC(=O)N2C1=O` the Potency [1] was “inactive”.

With `N#Cc1ccc(C23CC4(C2)[C@H](CN(Cc2ccc(C(F)(F)F)cc2)[C@@H]4c2ccccc2)C3c2ccccc2)cc1` (stereo partly specified) the Potency [1] was “inactive”.

From PubChem BioAssay (NCATS)
